{"source": "PubChem BioAssay (NCI)", "note": "The panel holds about 83,000 compounds, 20% with a hit somewhere; the sample as a whole holds those more often.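 Each cell line was grown in a 96-well plate and treated with one concentration of compound for 48 hours. Values below 10 were considered active.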 Calls of active or inactive are those of the source."}
{"system": "HL-60(TB) leukemia", "assay": "NCI-60 one-dose screen, 48 h (100 = growth as untreated, 0 = no growth, -100 = all killed)", "conditions": "10 µM unless noted"}
{"smiles": "COc1cc2cc(c1Cl)N(C)C(=O)C[C@H](OC(=O)[C@H](C)N(C)C(=O)CCS)C[C@]1(C)O[C@H]1[C@H](C)[C@@H]1C[C@@](O)(NC(=O)O1)[C@H](OC)/C=C/C=C(\\C)C2", "growth": "-28% (active)"}
{"smiles": "O=C(O)[C@@H]1[C@H]2C[C@H]3c4[nH]c5ccccc5c4CCN3C[C@@H]2CC[C@@H]1O", "growth": "128% (inactive)"}
{"smiles": "c1ccc2c(-c3nc4ccccc4[nH]3)cccc2c1", "growth": "-3.88% (active)"}
{"smiles": "Nc1ccccc1-c1ccc([N+](=O)[O-])cc1", "growth": "14.2% (inactive)"}
{"smiles": "Cc1cccc(/C=C2\\N=C(c3ccccc3)N(c3ccc(S(N)(=O)=O)cc3)C2=O)c1", "growth": "92.7% (inactive)"}
{"smiles": "COc1ccc(/C=C(\\C(=O)NCc2cccnc2)S(=O)(=O)c2ccccc2)cc1OC", "growth": "33% (inactive)"}
{"smiles": "CCOc1ccc(C(=O)O)cc1", "growth": "103% (inactive)"}
{"smiles": "S=c1[nH]nc(-c2cc3ccc2CCc2ccc(cc2)CC3)n1C1CC1", "growth": "106% (inactive)"}
{"smiles": "CNc1ccc(Br)c2c1C(=O)c1ccccc1C2=O", "growth": "97.1% (inactive)"}
{"smiles": "Nc1[nH]n2cc(-c3ccc(F)cc3)nc2c1N=Nc1ccc(S(N)(=O)=O)cc1", "growth": "94.7% (inactive)"}
{"smiles": "C#CCOc1cccc(Nc2ncnc3cc(NC(=O)C=C)ccc23)c1", "growth": "-16.4% (active)"}
{"smiles": "CCN(CC)c1ccc(/C=C\\c2cc(C)c3cc(C)ccc3n2)cc1", "growth": "21.5% (inactive)"}
{"smiles": "O=C(CC(O)c1ccncc1)c1ccccc1", "note": "(stereo not given)", "growth": "100% (inactive)"}
{"smiles": "COc1cnc2c(c1)C(=O)c1c-2n(CCCN2CCCC2)c(=O)c2cc(Cl)ccc12", "growth": "27.9% (inactive)"}
{"smiles": "Cc1cc(N(CCNc2ccnc3cc(Cl)ccc23)Cc2ccc3c(c2)OCO3)nc(N2CCCC2)n1", "growth": "-61.9% (active)"}
{"smiles": "C=CC(O)CCC", "note": "(stereo not given)", "growth": "88.3% (inactive)"}
{"smiles": "CSc1ccc2c3c(n(C[C@H](O)CO)c(=O)c2c1)-c1ccccc1C3=O", "growth": "-12.2% (active)"}
{"smiles": "CNC(=O)c1cc(Oc2ccc(NC(=O)Nc3ccc(Cl)c(OC(F)(F)F)c3)c(F)c2)ccn1", "growth": "28.9% (inactive)"}
{"smiles": "CCN(CCCNC(=O)Cc1cc(=O)oc2cc(N(C)C)ccc12)CCNc1ccnc2cc(Cl)ccc12", "growth": "76.6% (inactive)"}
{"smiles": "O=C(OCc1ccc2c(Cl)cc(Cl)c(O)c2n1)N1CCN(C(=O)c2cc3ccccc3[nH]2)CC1", "growth": "31% (inactive)"}
{"smiles": "Cn1ncc(CC(=O)O)c1-n1nnc2cc(Cl)ccc2c1=O", "growth": "97.2% (inactive)"}
{"smiles": "CC1CC(C)(C)OB(OC(C)CC(C)(C)OB2OC(C)CC(C)(C)O2)O1", "note": "(stereo not given)", "growth": "103% (inactive)"}
{"smiles": "S=c1ccnc[nH]1", "growth": "59.3% (inactive)"}
{"smiles": "Brc1ccc2[nH]cc(-c3nc(-c4c[nH]c5ncccc45)cs3)c2c1", "growth": "32.7% (inactive)"}
{"smiles": "CCN1C(=O)N(CC)C2Nn3c(s/c(=C\\c4ccc([N+](=O)[O-])cc4)c3=O)=NC21", "note": "(stereo not given)", "growth": "87% (inactive)"}
{"smiles": "CN(Cc1ccccc1)Cc1ccc([N+](=O)[O-])cc1I", "growth": "85% (inactive)"}
{"smiles": "Cc1cnc(N)s1", "growth": "97.7% (inactive)"}
{"smiles": "C#CCn1cc(C=C2C(=O)N(C)C(=O)N(C)C2=O)c2cc(Cl)ccc21", "growth": "105% (inactive)"}
{"smiles": "COc1cc2c3c(c4c5ccccc5[nH]c4c2c(OC)c1OC)C(=O)N(CCN1CCCCC1)C3=O", "growth": "63% (inactive)"}
{"smiles": "O=C(Nc1cc(Cl)ccc1O)c1cccc(Nc2ccnc(C(F)(F)F)c2)c1", "growth": "-18% (active)"}
{"smiles": "COc1ccc2c(c1)/C(=C/c1c(-c3cc(OC)c(OC)c(OC)c3)nc3sccn13)C(=O)N2", "growth": "83.4% (inactive)"}
{"smiles": "Cc1cc2c(c(C)c1Cl)C(=O)/C(=C/c1cccc([N+](=O)[O-])c1)O2", "growth": "98.8% (inactive)"}
{"smiles": "O=C(N/N=C\\c1ccc(-c2ccc(Br)cc2)o1)c1cc2oc(-c3cccc(C(F)(F)F)c3)cc2[nH]1", "growth": "146% (inactive)"}
{"smiles": "CCCn1cnc2c(c1=N)C(c1ccc(Cl)cc1)c1sc3c(F)cccc3c1O2", "note": "(stereo not given)", "growth": "62.5% (inactive)"}
{"smiles": "O=C(Nc1ccc(-c2nc3ccc(NC(=O)c4ccc(Cl)cc4)cc3[nH]2)cc1)c1ccc(Cl)cc1", "growth": "-45.9% (active)"}
{"smiles": "CC1Cc2c(Cl)ncnc2N(C)c2ccc(Cl)cc21", "note": "(stereo not given)", "growth": "13.3% (inactive)"}
{"smiles": "CN1CCN(Cc2ccc(NC(=O)c3ccc(C#Cc4c(N)ncc5ccc(F)cc45)cc3)cc2C(F)(F)F)CC1", "growth": "-10.7% (active)"}
{"smiles": "COc1ccc(Nc2ncnc3c2sc2nc(C)cc(C)c23)cc1", "growth": "97.9% (inactive)"}
{"smiles": "COC(=O)/C(Br)=C/c1c[nH]c2ccc(Br)cc12", "growth": "67.9% (inactive)"}
{"smiles": "COc1ccc(S(=O)(=O)NC2c3ccccc3CC2O)cc1OC", "note": "(stereo not given)", "growth": "103% (inactive)"}
